Compound activity from PubChem BioAssay.
SW480 rereplic – A quantitative high throughput screen for small molecules that induce DNA re-replication in SW480 colon adenocarcinoma cells | SW480 DNA re-replication, Hoechst DNA content imaging, 48 h | Potency, µM (series often up to 46.1 µM), inactives show top-dose re-replication activation, most hits filed as activators | 340,000 compounds, 1.8% hits | AID 624297, 2012; also: % of control where 0% means no effect; nearly all actives have a fitted effect of over 55% in size
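250 cells/well; 23 nL cpd via pin tool; 48 hr, 37 C, 5% CO2; Hoechst 40 min; imager read of total nuclear intensity, ex 405/em 500-530 nm.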
MCF10A rereplic – A quantitative high throughput screen for small molecules that induce DNA re-replication in MCF 10a normal breast cells; MCF 10A DNA re-replication, Hoechst nuclear intensity, 48 h; Potency, µM (top dose mostly 46.1 µM), inactives show at the highest dose activity, positive = re-replication, hits mostly activators; 350,000 compounds, 2.9% hits; also: % of control where 0% means no effect; nearly all actives have a fitted effect of over 50% in size
Integrin act MD – qHTS for Activators of Integrin-Mediated Alleviation for Muscular Dystrophy; alpha7betagal myoblasts, beta-gal FDG fluorescence, 48 h; Potency, µM (doses to about 38.3 µM), inactives show at the highest dose activation, hits mostly activators; 350,000 compounds, 0.064% hits;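 also: 100% = response of the positive control SU9516; nearly all actives have a fitted effect of over 60% in size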
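Alpha7betagal+/- myoblasts (passage 13) were plated 16-24 hr, then exposed to compounds (1:260 dilution of DMSO stock) for 48 hours at 37C. After MPER lysis, β-galactosidase reporter activity was read as FDG fluorescence (ex 480/em 540) after 30 minutes.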
Mito fusion act – qHTS Assay for Small Molecule Inhibitors of Mitochondrial Division or Activators of Mitochondrial Fusion | S. cerevisiae fusion-defective mutant growth rescue, CellTiterGlo 48 h | Potency, µM (top dose mostly 46.1 µM), for inactives: top-dose growth rescue (activation), actives largely listed as activators | 320,000 compounds, 0.23% hits | AID 485298, 2010; also: % of control where 0% means no effect; nearly all actives have a fitted effect of over 45% in size
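S. cerevisiae fusion-defective temperature-sensitive mutants (e.g. fzo1-1, mgm1-5) grown 48 h at 37C in YPEG (ethanol/glycerol non-fermentable) medium with 23 nl compound per well; growth rescue read as CellTiterGlo luminescence.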
A-T KAP1 phos – qHTS Assay for Identifying a Potential Treatment of Ataxia-Telangiectasia. F2112 A-T fibroblasts, KAP-1 phosphorylation AlphaLISA; neocarzinostatin DNA damage 30 min before lysis. Potency, µM (titrated, usually from 57.5 µM), for the others: top-dose activation, usual class: activators. 320,000 compounds, 0.19% hits. AID 485349, 2010; also: % of control where 0% means no effect; nearly all actives have a fitted effect of over 45% in size
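hTERT-immortalized A-T patient fibroblasts (F2112), 500 cells/well in OPTI-MEM, 1% FBS, got compounds for 60 min, then NCS for 30 min at 37C. Lysates were then assayed for phospho-KAP-1 by AlphaLISA (anti-pKAP1 donor, anti-KAP1 acceptor beads), 6 hr at 25C.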
* = called active by the depositor; ? = inconclusive; . = no result given; [ ] = another dose, or the depositor's remark. The list is not random: actives were taken first. Their share in the collection is about 4.2%. Calls follow the shape of the dose curve; as a rule, active = well fitted activation curve with a large enough effect; inconclusive = small, poorly fitted or top-dose-only effect; inactive = no such curve, though single readings can be large or run the other way. Potency is read from the fitted curve at half-maximal effect.

SMILES	SW480 rereplic	MCF10A rereplic	Integrin act MD	Mito fusion act	A-T KAP1 phos
Cc1ccc(N(C)C(=O)CCS(=O)(=O)c2cc3c(cc2Cl)NC(=O)CO3)cc1	?	4%	-11%	-1%	-5%
N#CC1CC(c2ccccc2)Nc2cc(Cl)ccc2N1 (stereo not drawn)	13µM*	?	-37%	4%	1%
Cc1ccc(C(=O)Nc2cc3ccccc3oc2=O)cc1	2.9µM*	18µM*	7%	-1%	3%
CCN(CC)c1ccc(/C=N/NC(=O)c2ccco2)cc1	5.8µM*	4.1µM*	3%	-1%	-5%
Cc1ccc(-c2nnc(SCC(=O)N3CCOCC3)nc2-c2ccc(C)cc2)cc1	-5%	?	-18%	12%	-5%
COc1ccc(O)c(C(=O)c2cnc3c(c2)c(C)nn3CCO)c1	-15%	-4%	-15%	1%	-5%
CC(C)CCN1C(=O)c2cccc3c(N)ccc(c23)C1=O	23µM*	15µM*	-20%	.	.
CCc1nc(NC(C)(C)C)c2cnn(-c3ccccc3)c2n1	?	23µM*	-13%	-20%	?
COc1cc(NC(=O)COc2ccc(-n3cnnn3)cc2)cc(OC)c1OC	-6%	4%	-22%	.	0%
CC12CCC(C(=O)NNc3ccccc3)(C(=O)C1=O)C2(C)C (stereo not drawn)	-1%	16µM*	-15%	-1%	-14%
Cc1c(N2C(=O)/C(=C/c3ccccc3)SC2=S)c(=O)n(-c2ccccc2)n1C	-1%[9.22 µM]	19%	-23%	-6%	-4%
O=C(Nc1ccc(Oc2ccccc2)nc1)C1CCCCN1Cc1ccco1 (stereo not drawn)	2.9µM*	1.8µM*	0%	-1%	15%
COc1ccc2cc(C(=O)/C=C/c3cc(OC)c(OC)c(OC)c3)ccc2c1	21µM*	13µM*	-44%	-15%	7%
N=c1c(C(=O)NCc2ccc(F)cc2)cc2c(=O)n3ccccc3nc2n1Cc1ccco1	?	6.5µM*	-18%	0%	1%
CCC(OC(=O)C(NC(=O)c1ccccc1)c1ccccc1)C(=O)Nc1cc(C)on1 (stereo not drawn)	?	5.8µM*	?	4%	14%
COc1cc(/C=N/NC(=O)c2cccc([N+](=O)[O-])c2)ccc1OCc1ccccc1	-7%	1%	0%	6%	8%
COc1ccc(-c2ccc([C@H]3[C@H]4C=CC[C@@H](C)[C@@H]4C(=O)N3Cc3ccccc3)c(F)c2)cc1	?	13µM*	-3%	-17%	0%
CC(=NNc1nc2ccccc2o1)c1ncccn1	?	?	-54%	.	.
CC(C)Cc1ccc(CN2CCCC(NC(=O)c3nn(C)c(=O)c4ccccc34)C2)cc1 (stereo not drawn)	?	21µM*	-30%	-5%	6%
COCCCNC(=S)N1CCCN(c2nc3c(C)c(C)ccc3cc2C#N)CC1	6%	-4%	16%	1%	4%
CCCCC(=O)NC(Nc1sc2c(c1C(N)=O)CCCC2)(C(=O)OCC)C(F)(F)F (stereo not drawn)	2.9µM*	-9%	-15%	-13%	-1%
Cc1nn(-c2ccc(F)cc2)c(Cl)c1/C=C(\CCC(=O)O)c1nc2ccccc2s1	-2%	18µM*	-7%	7%	3%
O=C(CSc1ccc2ccccc2c1)N1CCN(c2ccc(O)cc2)CC1	?	-4%	-50%	16%	25µM*
C=CCNC(=O)COC(=O)c1ccc(Cl)c(S(N)(=O)=O)c1	6%	0%	?	-6%	1%
CCOC(=O)N1CCN(C(=O)c2ccc3c(c2)NC(=O)/C(=C\c2cccc(C)c2)S3)CC1	26%	18µM*	11%	9%	-1%
O=C(CCC(=O)NCc1ccccc1)NCc1ccccc1	2%	3%	28%	1%	2%
O=Cc1cn(-c2ccccc2)nc1-c1cc2cc(O)ccc2oc1=O	27%	-9%	12%	0%	4%
NC(=S)N/N=C/c1ccc(/C=N/NC(N)=S)cc1	18µM*	?	-20%	-4%	-5%
